Laboratory results reported in PubChem BioAssay AID1567 (National Center for Advancing Translational Sciences (NCATS), 2009).
Records with an inconclusive call do not appear. The source made the active and inactive calls. Calls come from the whole dose curve; as a rule, active = well fitted inhibition curve with a large enough effect; inconclusive = small, poorly fitted or top-dose-only effect, or effect the other way; inactive = no such curve, though single readings can be large or run the other way.

target: Thyroid hormone receptor beta (Homo sapiens) (UniProt P10828); test: Cell-based Gene Reporter Secondary Assay to Characterize qHTS Inhibitors of the Interaction of Thyroid Hormone Receptor and Steroid Receptor Coregulator 2; conditions: WRO cells TRbeta TRE-luciferase, T3-stimulated, 16 h; series mostly up to 29.9 µM; activity change, negative = inhibition: at the top concentration
Sequence (P10828 whole entry, looked up): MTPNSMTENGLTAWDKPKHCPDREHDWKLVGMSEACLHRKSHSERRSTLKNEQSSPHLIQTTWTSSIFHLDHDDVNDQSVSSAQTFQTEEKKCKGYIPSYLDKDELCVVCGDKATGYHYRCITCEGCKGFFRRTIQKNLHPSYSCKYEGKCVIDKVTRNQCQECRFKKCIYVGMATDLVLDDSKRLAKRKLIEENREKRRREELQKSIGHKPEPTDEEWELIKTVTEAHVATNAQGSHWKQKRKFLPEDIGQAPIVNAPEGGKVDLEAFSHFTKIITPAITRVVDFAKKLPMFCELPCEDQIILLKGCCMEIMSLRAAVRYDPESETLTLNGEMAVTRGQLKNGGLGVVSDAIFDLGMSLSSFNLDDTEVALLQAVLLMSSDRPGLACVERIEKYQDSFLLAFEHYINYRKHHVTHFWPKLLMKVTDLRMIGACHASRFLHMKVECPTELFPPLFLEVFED
Text: NIH Molecular Libraries Probe Production Network [MLPCN] NIH Chemical Genomics Center [NCGC] MLPCN Grant: DK058080 Assay Provider: R. Kip Guy, St. Jude Children's Research Hospital NCGC Assay Overview: Thyroid receptor (TR) regulates many homeostatic processes including basal metabolism, cardiovascular function, body weight, and lipid trafficking. TR modulators are potential therapeutics for obesity and hyperlipidemias but current thyroid analogs have undesirable side effects, particularly cardiac stimulation. This secondary assay characterized selected actives identified in the qHTS for Inhibitors of the Interaction of Thyroid Hormone Receptor and Steroid Receptor Coregulator 2. The human follicular thyroid carcinoma cell line WRO (kindly provided by Dr. M. D. Ringel) stably expresses TRbeta and a luciferase reporter gene fused to TR response element. The addition of T3 ligand elevates expression of the TRE luciferase reporter. This assay measures the transcriptional activity of compounds.
NCGC Assay Protocol Summary: Cells were maintained in RPMI 1640 culture medium supplemented with 10% heat-inactivated FBS, 0.33 mg/ml hygromycin, 0.33 mg/ml geneticin, 50 units/ml penicillin, 50 ug/ml streptomycin. Cells were harvested and resuspended at 330,000 cells/ml in assay medium (50% DMEM 50% F-12 medium without Phenol-Red (Cellgro #16-405-CV), L-glutamine, 10% heat inactivated and charcoal treated FBS, 100 uM non-essential amino acid, 50 units/ml penicillin, 50 ug/ml streptomycin). Cells were dispensed at 10,000 cells/30 ul/well into 384 well plates (Corning 3917) and incubated 12 h at 37 C and 5% CO2. Compounds and T3 (100nM final concentration) were added using a pin tool and plates were incubated 16 h incubation at 37 C and 5% CO2. Following incubation, plates were equilibrated at ambient temperature for 30 min, 30 ul of Bright-Glo (Promega) was added and luminescence was detected by an EnVision (PerkinElmer).

Potency, active:
CN1CCc2ccc3c4c2[C@]1(C)Cc1cccc(c1-4)OCO3 7.94 µM, COc1cc(NC(C)CCCN)c2ncccc2c1 (stereo not given) 22.4 µM, CCCc1nc2c(=O)n(C)c(=O)nc-2n(C)n1 0.794 µM, CN1c2ccccc2C(C)(C)C12C=Nc1c(ccc3ccccc13)O2 (stereo not given) 4.47 µM, Nc1cc(-c2ccncc2)c[nH]c1=O 14.1 µM, COc1cc(NCCCC(C)N)c2ncccc2c1 (stereo not given) 3.16 µM, CCC(CNc1cc(OC)cc2cccnc12)NC1CCCCC1 (stereo not given) 6.31 µM

Activity change, negative = inhibition, inactive:
CN(C)c1cc(Cl)c2nonc2c1N 15.2%, O=C(Nc1nc2ccc(Cl)cc2s1)c1ccc(N2CCCCC2)c([N+](=O)[O-])c1 19.6%, Cn1cc(/C=C2\SC(=S)N(NC(=O)c3ccccc3)C2=O)c2ccccc21 2.16%, C=CCSc1nnc2n(-c3ccccc3OC)c(=O)c3c4c(sc3n12)CCC4 0.913%, O=c1cc(C23CC4CC(CC(C4)C2)C3)[nH][nH]1 11.1%, Cc1nc2ccccc2n2c(O)c(CC(=O)O)cc12 -9.96%, Cc1cc(C)cc(OCC(=O)NCCc2nc3ccccc3[nH]2)c1 6.99% [at 59.9 µM], O=C(O)[C@H]1CN(CCCP(=O)(O)O)CCN1 -100% [at 59.9 µM], Cc1nnc(SCC(=O)Nc2ccc(N(C)C)cc2)[nH]c1=O 7.12% [at 59.9 µM], C=CCNC(=O)/C(C#N)=C\c1cc(Cl)c(OCC)c(OC)c1 -29.7%, CN1c2ccccc2C(C)(C)C12C=Nc1c(cc(N3CCOCC3)c3ccccc13)O2 (stereo not given) 13.7%, CCOC(=O)C(NC(=O)Nc1ccc(O)cc1)(c1ccccc1)C(F)(F)F (stereo not given) 24.2%, CC1=NN(Cc2ccccc2)C(=O)C1 23.4%, CCOc1cc(N2CCOCC2)c(OCC)cc1NC(C)C(=O)N1CCN(CC)CC1 (stereo not given) 12%, CCSc1ncc(Cl)c(C(=O)Nc2nc3ccc(OC)cc3s2)n1 -4.44% [at 59.9 µM], CCC(NC(=O)Nc1ccc(O)cc1)(C(F)(F)F)C(F)(F)F 9.95%, CC(NC(=O)Nc1ccc(O)cc1)(C(F)(F)F)C(F)(F)F -0.554%, COc1ccc(-c2nc(CS(=O)CC(=O)NCc3ccccn3)c(C)o2)cc1 (stereo not given) -2.31%, Nc1cnccc1C(=O)O -3.24%, CCc1ccc2c(c1)c1nc(C)sc1n2CC 17.3%, Cc1cccc(S(=O)(=O)c2cn(Cc3ccccc3)c3cc(N4CCC(C)CC4)c(F)cc3c2=O)c1 0.761% [at 59.9 µM], CC1=NN(c2ccc(F)cc2)C(=O)C1C(c1cccc(O)c1)c1c(C)[nH]n(-c2ccc(F)cc2)c1=O (stereo not given) -12.9%, Cc1ccc(OC(=S)Nc2ccc(O)cc2)cc1 -22%, CN1N=C(C(C)(C)C)CC1=O 8.94%, COc1ccc2ccc3c(c2c1)N=CC1(O3)N(C)c2ccccc2C1(C)C (stereo not given) -22.8%, CCOc1cc(C(c2c(C)[nH][nH]c2=O)c2c(C)[nH][nH]c2=O)ccc1OS(=O)(=O)c1ccc(C)cc1 18.7%, O=C(NNc1cc(N2CCOCC2)nc(N2CCOCC2)n1)c1ccc([N+](=O)[O-])cc1 -19.3%, CCOc1ccc(NC(=O)C(c2ccccn2)N(C(=O)CCl)c2ccc(F)cc2)cc1 (stereo not given) -6.26%, Cc1ccc2c(CC(=O)Nc3c(C(=O)c4ccc(F)cc4)oc4ccccc34)coc2c1C 23.4% [at 59.9 µM], Cn1c(NNC(=O)c2c(F)cccc2F)cc(=O)n(C)c1=O 1.12%, CCOC(=O)c1cnc2nc(NCc3ccc(OC)c(OC)c3)[nH]n2c1=O -0.994%, Cc1ccc(-c2nc(S(=O)(=O)c3ccc(F)cc3)c(SCC(=O)NCC3CCCO3)o2)cc1 (stereo not given) -6.71%, Nc1cccnc1Sc1cc(Cl)c(Cl)cc1Cl -26.2%
